Details in all cases: primary human HUVEC with PBMC; actives raise or lower the signal
A short description of assay [1]: BSK_LPS_PGE2: BioMAP Diversity Plus: LPS Assay for Prostaglandin E2 (PGE2) Biomarker Activity (AID 2283082).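 On AC50: secreted prostaglandin E2 measured by ELISA in LPS-stimulated co-culture.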 An outline of the steps:
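LPS-activated HUVEC/PBMC co-culture; cmpd dosed, 24 h; PGE2 by ELISA; bidirectional fit vs DMSO; SRB (0.1%, TCA-fixed, 560 nm) in parallel plates for overt cytotox.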

Read-out in assay [2]: Macrophage colony-stimulating factor (MCSF), CSF1 (gene 1435)
Put plainly: BSK_LPS_MCSF: BioMAP Diversity Plus: LPS Assay for Macrophage colony-stimulating factor (MCSF) Biomarker Activity (AID 2283083). A digest of the protocol:
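Bidirectional fitting against DMSO was applied to M-CSF levels read by ELISA at 24 h post-dose. The system pairs human umbilical vein endothelium with peripheral blood mononuclear cells; parallel SRB staining tracked cytotoxicity.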

Read-out in assay [3]: Tissue Factor, F3 (gene 2152)
Put plainly: BSK_LPS_TissueFactor: BioMAP Diversity Plus: LPS Assay for Tissue Factor Biomarker Activity (AID 2283084). A digest of the protocol:
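Compound was added to an endothelial cell/PBMC co-culture, and after 24 h tissue factor (CD142) was read by ELISA. Gain or loss of signal was fitted against a DMSO baseline, and parallel SRB staining (560 nm) tracked overt cytotoxicity.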

Read-out in assay [4]: Tumor necrosis factor (Homo sapiens) (UniProt P01375)
The experiment in a line: BSK_LPS_TNFa: BioMAP Diversity Plus: LPS Assay for Tumour Necrosis Factor alpha (TNFa) Biomarker Activity (AID 2283085). An outline of the steps:
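Read-out is ELISA of TNFa in primary human endothelial cell–PBMC co-cultures at 24 h after compound. Activity in either direction was fitted against DMSO.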

Read-out in assay [5]: Vascular cell adhesion molecule 1 (VCAM1), VCAM1 (gene 7412)
The experiment in a line: BSK_LPS_VCAM1: BioMAP Diversity Plus: LPS Assay for Vascular cell adhesion molecule 1 (VCAM1) Biomarker Activity (AID 2283086). A digest of the protocol: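 HUVEC + PBMC co-culture, LPS system; compound 24 h; VCAM-1 by ELISA; bidirectional fit vs DMSO control; parallel SRB (0.1%, TCA-fixed, 560 nm) for cytotoxicity.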

Read-out in a further assay: CD38, CD38 (gene 952)
The experiment in a line: BSK_SAg_CD38: BioMAP Diversity Plus: SAg Assay for CD38 Biomarker Activity (AID 2283087). A digest of the protocol: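 Human HUVEC plus PBMC co-culture stimulated with superantigen; CD38 measured by ELISA 24 h after chemical dosing. Fluorescence read-out, bidirectional fit against DMSO; cytotoxicity tracked in parallel by SRB and Alamar Blue.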

Read-out in another assay: CD40, CD40 (gene 958)
Put plainly: BSK_SAg_CD40: BioMAP Diversity Plus: SAg Assay for CD40 Biomarker Activity (AID 2283088). An outline of the steps:
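CD40 is measured by fluorescence ELISA in an endothelial/PBMC primary human co-culture at 24 h post-dose. Fitting is bidirectional, DMSO baseline. Parallel SRB staining (560 nm) flags cytotoxicity.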

Read-out in the next assay: CD69, CD69 (gene 969)
The experiment in a line: BSK_SAg_CD69: BioMAP Diversity Plus: SAg Assay for CD69 Biomarker Activity (AID 2283089). An outline of the steps:
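Endothelial/PBMC co-culture; chemical added; 24 h incubation; CD69 ELISA with fluorescence detection; bidirectional fit vs DMSO.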

Read-out in assay [6]: Monocyte Chemoattractant Protein-1 (MCP1), CCL2 (gene 6347)
Put plainly: BSK_SAg_MCP1: BioMAP Diversity Plus: SAg Assay for Monocyte Chemoattractant Protein-1 (MCP1) Biomarker Activity (AID 2283090). A digest of the protocol:
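MCP-1 levels in the endothelial–PBMC SAg co-culture were quantified by ELISA at 24 h post-dosing; both increases and decreases versus DMSO scored. Cytotoxicity monitored by SRB total protein in parallel cultures.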

Read-out in assay [7]: E-selectin (Homo sapiens) (UniProt P16581)
Put plainly: BSK_SAg_Eselectin: BioMAP Diversity Plus: SAg Assay for Eselectin Biomarker Activity (AID 2283091). A digest of the protocol:
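Cell-surface E-selectin is read by ELISA at 24 h in the SAg co-culture of HUVEC and PBMC. Curves are fitted in both directions relative to DMSO. Parallel SRB total-protein staining tracks overt toxicity.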

Calls of active or inactive are those of the source. How the source made its calls: active means hit-call score of the fitted dose curve at least 0.9, where 1 is the maximum; inactive means score below 0.9.

These results are taken from PubChem BioAssay (EPA / NIEHS).

Chain of Tumor necrosis factor (Homo sapiens) (P01375 whole entry, looked up): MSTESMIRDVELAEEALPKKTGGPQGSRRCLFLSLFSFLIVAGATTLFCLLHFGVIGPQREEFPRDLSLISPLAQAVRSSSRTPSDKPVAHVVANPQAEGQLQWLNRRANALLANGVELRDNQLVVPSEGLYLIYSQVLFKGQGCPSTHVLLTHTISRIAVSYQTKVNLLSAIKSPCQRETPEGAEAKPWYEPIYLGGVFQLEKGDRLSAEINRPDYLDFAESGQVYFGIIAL
Chain of E-selectin (Homo sapiens) (P16581 whole entry, looked up): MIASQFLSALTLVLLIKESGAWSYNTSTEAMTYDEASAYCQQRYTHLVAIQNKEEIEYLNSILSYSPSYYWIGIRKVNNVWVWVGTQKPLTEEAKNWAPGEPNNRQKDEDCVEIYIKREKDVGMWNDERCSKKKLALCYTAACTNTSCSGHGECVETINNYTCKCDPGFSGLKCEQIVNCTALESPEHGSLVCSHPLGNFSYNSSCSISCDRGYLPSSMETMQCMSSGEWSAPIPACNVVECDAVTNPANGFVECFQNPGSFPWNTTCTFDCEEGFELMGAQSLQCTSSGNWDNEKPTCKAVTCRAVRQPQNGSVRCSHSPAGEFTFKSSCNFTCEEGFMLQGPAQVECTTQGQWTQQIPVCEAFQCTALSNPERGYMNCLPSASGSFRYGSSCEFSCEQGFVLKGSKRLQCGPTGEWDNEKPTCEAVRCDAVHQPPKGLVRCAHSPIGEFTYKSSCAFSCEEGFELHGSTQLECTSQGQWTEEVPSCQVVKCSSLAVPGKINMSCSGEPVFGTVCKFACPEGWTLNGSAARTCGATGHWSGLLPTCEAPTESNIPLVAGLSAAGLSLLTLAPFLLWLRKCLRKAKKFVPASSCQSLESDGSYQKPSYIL

Consider `OC(Cn1cncn1)(Cn1cncn1)c1ccc(F)cc1F`, for which the outcome in assay [1] was “inactive”; in [2], “inactive”; in assay [3] it was “inactive”; in [4] it was “inactive”; in assay [5] it was “inactive”; with CD38, CD38 (gene 952), “inactive”. The outcome with CD40, CD40 (gene 958) was “inactive”; with CD69, CD69 (gene 969), “inactive”; in [6] it was “inactive”; in [7] it was “inactive”.
With `CCCCCCCCN(C)C`, the outcome in assay [1] is “inactive”; in assay [2], “inactive”; in assay [3], “inactive”; in assay [4], “inactive”; in assay [5], “inactive”; with CD38, CD38 (gene 952), “inactive”. Further, the outcome is “inactive” in the assay with CD40, CD40 (gene 958); “inactive” in the assay with CD69, CD69 (gene 969); “inactive” in assay [7].
For the compound `O=S(=O)(O)c1ccc(N=Nc2c(O)ccc3cc(S(=O)(=O)O)ccc23)cc1`, the outcome is “inactive” in assay [1]; “inactive” in [2]; “inactive” in assay [3]; “inactive” in [4]; “inactive” in assay [5]; “inactive” in the assay with CD38, CD38 (gene 952). Further, the outcome in assay [6] and in assay [7] was inactive.
Consider `Cn1c(=O)c2[nH]cnc2n(C)c1=O`, for which the outcome in assay [1] is “inactive”; in [2], “inactive”; in assay [3] it was “inactive”; in assay [4], “inactive”; in assay [5], “inactive”; with CD38, CD38 (gene 952), “inactive”. Moreover, the outcome with CD69, CD69 (gene 969) was “inactive”; in [7], “inactive”.
With `CCCCOC(=O)c1ccccc1`, the outcome was “inactive” in assay [1]; “inactive” in assay [2]; “inactive” in assay [3]; “inactive” in [4]; “inactive” in assay [5]; “inactive” with CD38, CD38 (gene 952). Further, the outcome with CD69, CD69 (gene 969) was “inactive”; in assay [7] it was “inactive”.
As to `FC(F)(F)COC(OCC(F)(F)F)OCC(F)(F)F`, the outcome was “inactive” in assay [1]; “inactive” in assay [2]; “inactive” in assay [3]; “inactive” in assay [4]; “inactive” in assay [5]; “inactive” with CD38, CD38 (gene 952). In addition, the outcome is “inactive” with CD69, CD69 (gene 969) and “inactive” in assay [7].
Regarding `FC(F)C(F)(F)COCC1CO1` (stereo not drawn), the outcome in assay [1] was “inactive”; in assay [2], “inactive”; in assay [3], “inactive”; in [4], “inactive”; in [5], “inactive”; with CD38, CD38 (gene 952) it was “inactive”. Moreover, the result in assay [6] and in assay [7] was inactive.
For the compound `C[C@@H](Oc1ccc(CNC(=O)c2cccnc2Oc2ccc3c(c2)OCO3)c(F)c1)C(=O)O`, the outcome in assay [1] was “inactive”; in assay [2], “inactive”; in assay [3], “inactive”; in [5], “inactive”; in the assay with CD38, CD38 (gene 952) it was “inactive”; in the assay with CD69, CD69 (gene 969), “inactive”. Also, the outcome in [7] was inactive. Further, in [4], the concentration at half-maximal activity (AC50) (in general, the concentration at which the activity in the assay is half-maximal) was 2.29 µM (active).
With `CC(=O)c1ccccc1`, the outcome in assay [1] was “inactive”; in assay [2], “inactive”; in assay [3], “inactive”; in [4], “inactive”; in assay [5], “inactive”; with CD38, CD38 (gene 952) it was “inactive”. For the same compound, the outcome in [6] and in [7] was inactive.
`OCCOCCOCCO`: the outcome in [1] is “inactive”; in assay [2], “inactive”; in assay [3], “inactive”; in assay [4], “inactive”; in assay [5] it was “inactive”; with CD38, CD38 (gene 952), “inactive”. Besides, the outcome in assay [7] was inactive.
`CCN(CC)C(=S)SSC(=S)N(CC)CC`: the AC50 in assay [1] was 14.9 µM (active); in assay [2] it was 30.3 µM (active); in [3] it was 27.6 µM (active); in assay [4], 15.4 µM (active); in assay [5] it was 28 µM (active); in the assay with CD38, CD38 (gene 952), 31.7 µM (active). In addition, the AC50 in assay [6] is 28.4 µM (active); in [7], 32.6 µM (active).
Turning to `CC(C)C(=O)Nc1ccc([N+](=O)[O-])c(C(F)(F)F)c1`, the result in assay [1], in [2], in assay [3], in assay [4], in [5] and in [7] was inactive. Also, the AC50 with CD38, CD38 (gene 952) was 14.7 µM (active).
With `CCCc1ccccc1`, the outcome was “inactive” in assay [1]; “inactive” in assay [2]; “inactive” in assay [3]; “inactive” in [4]; “inactive” in assay [5]; “inactive” with CD38, CD38 (gene 952). For the same compound, the outcome in assay [6] and in assay [7] was inactive.
Regarding `Cc1cccc(O)c1C`, the outcome in assay [1] is “inactive”; in [2] it was “inactive”; in assay [3], “inactive”; in [4], “inactive”; in assay [5] it was “inactive”; in the assay with CD38, CD38 (gene 952), “inactive”. In addition, the outcome was “inactive” with CD69, CD69 (gene 969) and “inactive” in [7].
